The list is not random: actives were taken first. Their share in the collection is about 28%.
CYP2C19 activ: human CYP2C19 activators, primary screen, biochemical, luminescence; Cytochrome P450 2C19 (Homo sapiens), P33261; recombinant CYP2C19, luciferin-H EGE luminescence; active compounds read high; 0 = fully inhibited enzyme, 1 = untreated enzyme; activation factor at 5 µM; 96,000 tested, under 10 active; AID 1025, 2008;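 active = activation factor of at least 2 at 5 µM in the primary screen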;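 note: 0 = wells with 2.5 mM tranylcypromine and 1 = vehicle-only wells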
CD11b adhes inh: inhibitors of CD11b/CD18 adhesion to fibrinogen, primary screen, K562 cells, luminescence | 93,000 compounds, 0.54% hits | Integrin beta-2 (Homo sapiens) + Integrin alpha-M (Homo sapiens), P05107+P11215 | AID 1497, 2009 | ATPlite luminescence; Mn2+ added to activate the integrin | inhibition, % at 10 µM;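 active = primary inhibition of 50% or more at 10 µM, then 40% or more on retest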
CYP2C19 inhib: blockers of cytochrome P450 2C19 activity – biochemical, luminescence, ADME assay, primary screen. AID 778, 2007. CYP2C19 Supersomes, luciferin-H EGE luminescence, 30 min. inhibition, % at 5 µM. 96,000 compounds, 21% hits. P33261;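 active = CYP2C19 inhibition above a set limit at 5 µM in the primary screen, cut at about 50% in these data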;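 note: plate controls were negative control wells for no effect and 2.5 mM tranylcypromine positive control for full effect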
CD11b adhes enh: enhancers of CD11b/CD18 adhesion to fibrinogen, primary screen, K562 cells, luminescence | ATPlite luminescence | activation, % at 10 µM | 93,000 compounds, 0.07% hits | AID 1499, 2009;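 active = 10 µM primary screen giving 50% or more activity, confirmed by 40% or more on retest at that dose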
CYP2C9 activ: human CYP2C9 activators, primary screen, biochemical, luminescence; Cytochrome P450 2C9 (Homo sapiens), P11712; recombinant CYP2C9, luciferin-H conversion; active compounds read high; factor 1 = untreated enzyme, 0 = blocked; activation factor at 5 µM; 96,000 compounds, 1.4% hits; AID 1024, 2008;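 active = activation factor of 2 or more for CYP2C9 at a 5 µM dose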;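 note: 0 = sulfaphenazole-blocked wells and 1 = vehicle-only wells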
Target sequence (P11712 whole entry, looked up): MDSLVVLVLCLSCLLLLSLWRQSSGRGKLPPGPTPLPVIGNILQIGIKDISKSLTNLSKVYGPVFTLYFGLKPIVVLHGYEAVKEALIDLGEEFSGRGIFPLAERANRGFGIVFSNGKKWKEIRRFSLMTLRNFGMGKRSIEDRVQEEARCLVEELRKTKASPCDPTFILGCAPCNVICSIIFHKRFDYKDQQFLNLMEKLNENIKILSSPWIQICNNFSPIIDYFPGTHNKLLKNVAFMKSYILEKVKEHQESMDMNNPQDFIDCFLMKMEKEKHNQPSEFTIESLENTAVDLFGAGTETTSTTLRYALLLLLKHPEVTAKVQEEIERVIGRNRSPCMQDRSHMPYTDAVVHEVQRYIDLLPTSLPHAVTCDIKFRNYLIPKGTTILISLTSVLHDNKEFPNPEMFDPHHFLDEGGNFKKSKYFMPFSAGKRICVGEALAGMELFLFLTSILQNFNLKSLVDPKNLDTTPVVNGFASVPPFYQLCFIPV
CYP2C9 inhib: blockers of cytochrome P450 2C9 activity – biochemical, luminescence, ADME assay, primary screen | 96,000 compounds, 20% hits | CYP2C9 Supersomes, luciferin-H conversion | inhibition, % at 5 µM | P11712;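 active = blocking of liver enzyme CYP2C9 beyond about 50% at 5 µM, limit read from the data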
Starred values were filed as active, the others as inactive; · = no result given.

SMILES	CYP2C19 activ	CD11b adhes inh	CYP2C19 inhib	CD11b adhes enh	CYP2C9 activ	CYP2C9 inhib
COc1ccc(CCN2C(=O)C(O)=C(C(=O)c3ccco3)C2c2cccs2)cc1OC (configuration not stated)	1	·	1.2	·	0.5	53.2*
COc1ccc(C2C(C(C)=O)=C(C)Nc3ncnn32)cc1OC (configuration not stated)	1.1	-14.4	-9.6	-2.2	1	1.7
COC(=O)C1=C(C(=O)OC)SC(=C2C(=S)C(C)(C)N(C(=O)C(C)C)c3ccccc32)S1	0.6	13.2	40.4	-0.4	0.1	94.7*
O=c1[nH]c2cc3c(cc2cc1CN(Cc1nnnn1CC1CCCO1)C1CCCC1)OCO3 (configuration not stated)	0.8	-2.9	24.7	0.9	1.1	-8.3
CCn1c(SCC(=O)c2ccc3c(c2)Cc2ccccc2-3)nnc1-c1ccc(N)cc1	0.7	1.2	25.4	91.8*	0.7	25.7
c1ccc2c(c1)NC1(CCCCC1)n1c-2nc2ccccc21	0.8	0.0	20.2	-3.5	0.6	35.8
Nc1c(-c2ccccc2)c(CSc2nc3ccccc3[nH]2)nn1-c1ccc(C(=O)O)cc1	·	2.8	·	2.1	·	·
CC(C)(C)c1cc(C(=O)NCc2ccco2)ccn1	1	-4.8	-4.8	-4.0	1.1	-12.1
CC(=O)c1ccc(NCC(=O)N2CCN(c3ccccc3)CC2)cc1	0.4	-23.3	57.8*	40.8	0.8	23.0
CN1C(=O)[C@@H]2[C@@H]3C[C@@H]([C@H]4ON=C(c5ccc(Cl)cc5Cl)[C@@H]34)[C@@H]2C1=O	·	3.5	·	2.9	·	·
Cc1n[nH]c(C)c1Sc1ccccc1N=Cc1cc(Cl)cc([N+](=O)[O-])c1O	0.8	57.3*	19.3	-5.5	0.7	26.2
N#Cc1nc(-c2ccc(Cl)cc2)oc1NCc1cccc2c1OCO2	0.7	-2.1	34.5	4.4	0.1	94.1*
O=C(Cn1nc(Cc2ccncc2)c2ccccc2c1=O)N1CCN(C(=O)c2ccco2)CC1	0.7	4.9	34.0	-1.3	0.4	64.3*
O=C(c1cc(-c2ccccc2Cl)on1)N1CCN(C(=O)c2ccco2)CC1	0.7	-7.3	31.8	2.5	2.2*	-119.2
N#Cc1c(-c2ccccc2)c(-c2ccccc2)nn(CC(=O)NNC(=O)Nc2ccc(Cl)c(Cl)c2)c1=O	0.8	-2.9	23.7	-3.2	0.4	61.6*
CCC(CO)Nc1nc(CN2CCCCC2)nc2scc(-c3ccccc3)c12 (configuration not stated)	·	10.3	·	4.0	·	·
CCCCN(CCCC)c1ccc(C(=O)c2ccccc2C(=O)O)c(O)c1	0.7	·	35.0	·	0.4	64.3*
CN(C)CCN1C(=O)C(=O)/C(=C(/O)c2ccc(F)cc2)C1c1ccccc1F (configuration not stated)	1	32.6	-4.7	-0.1	1	0.6
CCOC(=O)c1cccc(NC(=O)CCS(=O)(=O)c2cccc3nsnc23)c1	0.2	10.9	77.4*	2.3	0.3	72.4*
Cc1nc2ccccn2c1C(=O)NCc1cccnc1	0.5	-16.6	48.9	-1.2	0.9	9.2
CCOc1ccc(/C=C2\C(=O)c3ccccc3OC2c2ccccc2)cc1 (configuration not stated)	0.5	·	51.5*	·	0.6	42.4
COc1ccc(CSCCN)cc1Cl	0.4	5.7	64.3*	-2.3	0.5	46.8
O=C1C2C3CCC(C3NCc3ccccc3)C2C(=O)N1Cc1ccccc1 (configuration not stated)	0.7	4.1	33.2	8.5	0.8	23.5
C1=CC2CC1CC2CNCc1ccco1 (configuration not stated)	0.9	-11.1	9.6	1.5	1.1	-6.6
NS(=O)(=O)c1ccc(CCNC(=O)c2ccccc2F)cc1	0.8	10.1	17.0	0.3	1	3.6
SMILES	CYP2C19 activ	CD11b adhes inh	CYP2C19 inhib	CD11b adhes enh	CYP2C9 activ	CYP2C9 inhib
COc1ccccc1NC(=O)CC(NC1CCCCC1)C(=O)O (configuration not stated)	·	-7.7	·	5.3	·	·
COC(=O)Cc1[nH]nc2c1C1(C(=O)N(Cc3ccccc3)c3ccccc31)C(C#N)=C(N)O2 (configuration not stated)	0.4	-15.2	64.5*	-2.3	0.4	60.8*
OC1(C2(O)CC(c3ccccc3)ON2)CCCCC1 (configuration not stated)	0.2	-4.8	77.0*	-0.9	0.9	10.2
CN(C)C(=O)c1ccccc1Sc1cc(Cl)ccc1Cl	0.2	18.9	75.3*	5.6	1.1	-10.2
O=C(Cc1sc(-c2ccccc2)nc1-c1ccccc1)Nc1ccccc1	1	5.0	0.2	-5.6	0.5	51.9*
O=C(CSc1n[nH]c(-c2ccncc2)n1)Nc1ccccn1	0.5	1.4	50.0*	-1.9	0.2	76.7*
O=C(CN1CCN(c2ccc(O)cc2)CC1)NC(=O)NCc1ccco1	·	14.0	·	7.4	·	·
O=c1[nH]cnc2scc(-c3ccc(-c4ccccc4)cc3)c12	1	-27.9	-4.6	-4.6	1	-4.6
O=C(NNC1=C(C(=O)C(F)(F)F)CCC1)c1ccc(Br)cc1	0.9	97.3*	6.7	-10.4	0.3	69.2*
O=C(Cc1ccc(-n2cccc2)cc1)N1CCc2ccccc21	0.4	-24.2	58.6*	-2.4	0.9	11.3
COC(=O)C1=C(C)NC(=O)/C1=C\c1cc(C)n(-c2cc(C)cc(C)c2)c1C	0.2	4.3	82.3*	-1.0	0.1	92.3*
CCN(c1ccccc1)S(=O)(=O)c1ccc(C(=O)Nc2nnc(COC)o2)cc1	1.1	6.6	-7.6	-1.9	0.3	70.5*
O=S(=O)(c1ccc2nc(Cc3cccc(C(F)(F)F)c3)[nH]c2c1)N1CCOCC1	0.3	13.6	67.0*	0.5	0.1	86.4*
CCn1c(SCC(=O)N2CCc3ccccc32)nnc1-c1ccco1	0.5	-4.3	51.4*	-1.6	0.7	32.9
CCN(CC)S(=O)(=O)c1cccc2c(N(C)C)cccc12	0.4	8.0	57.0*	16.3	1.3	-34.2
COC(=O)c1c(C)[nH]c(C(=O)OCC(=O)NCC(C)C)c1C	0.8	-29.2	19.2	2.3	0.6	42.7
O=C(CC1CCCC1)NCCc1cn2ccccc2n1	0.3	-13.1	67.7*	6.3	0.8	20.9
COc1cccc(CNc2nn[nH]n2)c1OC	0.9	-30.9	12.7	0.2	1.1	-11.1
CCOCCCNC(=O)C(C)NS(=O)(=O)c1ccc(C)cc1 (configuration not stated)	1	-14.1	1.7	-1.1	1	-4.2
C=CCN1C(=O)C(O)(CC(=O)c2ccccc2)c2ccccc21 (configuration not stated)	0.3	-9.5	74.6*	-5.3	0.6	38.1

Assay outcomes: PubChem BioAssay, Sanford-Burnham Center for Chemical Genomics
